# Measurements published in PubChem BioAssay (EPA / NIEHS).
# Several values for one entry are separate records, joined by “and”; a condition that tells them apart may be missing. Equal values may be shown once. Inconclusive results are not listed. Where a structure was tested more than once in an assay, its records may differ in their call. Activity calls are given as the source filed them. The calls were made as follows, unless noted: active = hit-call score of the fitted dose curve at least 0.9, where 1 is the maximum; inconclusive = response in the unintended direction; inactive = score below 0.9.
# Columns and labels:
# [1] = ATG_VDRE_CIS: Attagene CIS-FACTORIAL HepG2 Assay for human Vitamin D Receptor Element (VDRE) (AID 2282968; active = hit-call score of the fitted dose curve at least 0.9, where 1 is the maximum; inactive = score below 0.9); conditions: HepG2 VDRE cis-reporter transcription, actives raise or lower the signal
# Method in brief: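 Readout is VDRE-driven reporter mRNA reflecting endogenous factor activity in human HepG2 cells, sampled 24 h post-dose. Quantification used labelled RT-PCR products separated by capillary electrophoresis; bidirectional analysis relative to DMSO.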
# [2] = target: Nuclear receptor subfamily 1 group I member 3 (Homo sapiens) (UniProt Q14994); experiment: ATG_CAR_TRANS: Attagene TRANS-FACTORIAL HepG2 Assay for human Constitutive Androstane Receptor (CAR) (AID 2282969); conditions: HepG2 Attagene TRANS-FACTORIAL CAR reporter;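 also: activators raise reporter mRNA above DMSO so AC50 marks induction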
# Method in brief: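 Signal is reporter mRNA induction relative to DMSO, measured 24 h after dosing by RT-PCR with fluorescent primer extension and capillary electrophoresis. Human HepG2 liver cells carried transiently transfected chimeric NR-Gal4/GAL4-UAS reporter constructs.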
# [3] = target: Estrogen receptor (Homo sapiens) (UniProt P03372); experiment: ATG_ERa_TRANS: Attagene TRANS-FACTORIAL HepG2 Assay for human Estrogen Receptor alpha (ERa) (AID 2282970); conditions: HepG2 Attagene TRANS ERa GAL4 reporter, mRNA
# Method in brief: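 Transfected HepG2 cells carrying GAL4-UAS-driven reporter units were dosed for 24 hours. Total RNA was reverse-transcribed, reporter sequences PCR-amplified, FAM-labelled, HpaI-digested and resolved by capillary electrophoresis. Increases over DMSO control defined activity.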
# [4] = target: X-box-binding protein 1 (Homo sapiens) (UniProt P17861); experiment: ATG_Xbp1_CIS: Attagene CIS-FACTORIAL HepG2 Assay for human X-box Binding Protein 1 (XBP1) (AID 2282972; active = hit-call score of the fitted dose curve at least 0.9, where 1 is the maximum; inactive = score below 0.9); conditions: HepG2 XBP1 cis-element reporter, Attagene multiplex; actives raise or lower the signal
# Method in brief: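 Read-out: fluorescent reporter mRNA fragments resolved by capillary electrophoresis after RT-PCR. Human HepG2 liver cells carried transfected cis-promoter reporter units and were exposed to chemicals for 24 hours. Gain or loss of signal fitted relative to DMSO baseline.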
# [5] = target: Bile acid receptor (Homo sapiens) (UniProt Q96RI1); experiment: ATG_FXR_TRANS: Attagene TRANS-FACTORIAL HepG2 Assay for Farnesoid X Receptor (FXR) (AID 2282979); conditions: HepG2 Attagene TRANS FXR-GAL4 reporter transcription;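 also: hits raise reporter mRNA above DMSO so AC50 marks FXR activation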
# Method in brief: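 Chimeric FXR-GAL4 activity in transiently transfected human HepG2 liver cells is scored as induction of reporter mRNA after 24 h of dosing. Detection uses RT-PCR with fluorescent labelling and capillary electrophoresis, with DMSO serving as baseline.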
# [6] = ATG_M_19_TRANS: Attagene TRANS-FACTORIAL HepG2 Assay for M19 Transcription Factor (Internal Marker) (AID 2282974); conditions: HepG2 Attagene TRANS-FACTORIAL M19 internal marker reporter
# Method in brief: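 24 h chemical exposure of transiently transfected HepG2 (MRTU library). RNA → oligo(dT) RT → PCR → 6-FAM labelling → HpaI cut → CE fluorescence. Positive-direction fit vs DMSO baseline; background internal-marker readout.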
# [7] = target: Glucocorticoid receptor (Homo sapiens) (UniProt P04150); experiment: ATG_GR_TRANS: Attagene TRANS-FACTORIAL HepG2 Assay for human Glucocorticoid Receptor (GR) (AID 2282978); conditions: HepG2 Attagene TRANS GR reporter, mRNA transcription;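 also: activators score as hits since higher reporter transcript over DMSO is fitted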
# Method in brief: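 Transient MRTU transfection of HepG2 (GAL4-UAS reporters, exogenous NR-GAL4 chimeras), 24 h dosing. Readout: reporter transcript via RT-PCR + capillary electrophoresis fluorescence. Positive direction vs DMSO baseline.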
# [8] = target: Estrogen-related receptor gamma (Homo sapiens) (UniProt P62508); experiment: ATG_ERRg_TRANS: Attagene TRANS-FACTORIAL HepG2 Assay for human Estrogen-Related Receptor gamma (ERRg) (AID 2282977); conditions: HepG2 Attagene TRANS reporter, ERRg transactivation;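 also: hits increase reporter signal over DMSO so potencies reflect activators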
# Method in brief: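 Exogenous NR-Gal4 chimera activity measured as reporter transcript induction after 24 h in transiently transfected HepG2 cells. RNA reverse-transcribed, PCR-amplified, 6-FAM-labelled and resolved by capillary electrophoresis; increase over DMSO baseline.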
# [9] = ATG_GAL4_TRANS: Attagene TRANS-FACTORIAL HepG2 Assay for GAL4 (Internal Marker) (AID 2282976); conditions: HepG2 Attagene TRANS GAL4 internal marker reporter
# Method in brief: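 Fluorescence from capillary electrophoresis of labelled RT-PCR products quantifies reporter mRNA induction after 24 h dosing of HepG2 cells carrying transfected GAL4-UAS reporter transcription units. Vehicle DMSO serves as baseline.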
# [10] = target: Steroid hormone receptor ERR1 (Homo sapiens) (UniProt P11474); experiment: ATG_ERRa_TRANS: Attagene TRANS-FACTORIAL HepG2 Assay for human Estrogen-Related Receptor alpha (ERRa) (AID 2282971); conditions: HepG2 Attagene TRANS reporter, ERRa transactivation
# Method in brief: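 HepG2 cells were transiently transfected with multiple GAL4-UAS reporter units, then dosed with compound for 24 h. Total RNA was reverse-transcribed, reporter cDNA PCR-amplified and fluorescently labelled, and fragments resolved by capillary electrophoresis; induction was compared with DMSO.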
# Sequence of X-box-binding protein 1 (Homo sapiens) (P17861 whole entry, looked up, the tested form may be a part): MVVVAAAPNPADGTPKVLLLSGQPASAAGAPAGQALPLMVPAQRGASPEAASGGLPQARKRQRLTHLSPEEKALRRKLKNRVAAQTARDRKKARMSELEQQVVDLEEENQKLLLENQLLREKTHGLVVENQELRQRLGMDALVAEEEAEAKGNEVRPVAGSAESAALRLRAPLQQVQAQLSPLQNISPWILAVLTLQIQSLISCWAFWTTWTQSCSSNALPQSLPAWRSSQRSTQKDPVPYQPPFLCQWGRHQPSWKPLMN
# Sequence of Bile acid receptor (Homo sapiens) (Q96RI1 whole entry, looked up, the tested form may be a part): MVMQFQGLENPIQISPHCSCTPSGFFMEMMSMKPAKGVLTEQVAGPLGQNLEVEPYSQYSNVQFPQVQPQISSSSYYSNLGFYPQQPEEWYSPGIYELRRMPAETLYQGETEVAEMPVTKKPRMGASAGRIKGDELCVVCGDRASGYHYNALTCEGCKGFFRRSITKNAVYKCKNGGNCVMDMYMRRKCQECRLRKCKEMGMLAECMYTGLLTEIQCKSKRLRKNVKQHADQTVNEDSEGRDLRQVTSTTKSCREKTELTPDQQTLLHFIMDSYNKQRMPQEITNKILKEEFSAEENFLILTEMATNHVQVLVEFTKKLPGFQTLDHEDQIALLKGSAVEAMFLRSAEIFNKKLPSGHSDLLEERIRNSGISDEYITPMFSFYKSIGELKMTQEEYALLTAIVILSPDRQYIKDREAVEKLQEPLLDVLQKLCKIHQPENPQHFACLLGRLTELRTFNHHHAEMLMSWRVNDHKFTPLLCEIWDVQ
# Sequence of Estrogen-related receptor gamma (Homo sapiens) (P62508 whole entry, looked up, the tested form may be a part): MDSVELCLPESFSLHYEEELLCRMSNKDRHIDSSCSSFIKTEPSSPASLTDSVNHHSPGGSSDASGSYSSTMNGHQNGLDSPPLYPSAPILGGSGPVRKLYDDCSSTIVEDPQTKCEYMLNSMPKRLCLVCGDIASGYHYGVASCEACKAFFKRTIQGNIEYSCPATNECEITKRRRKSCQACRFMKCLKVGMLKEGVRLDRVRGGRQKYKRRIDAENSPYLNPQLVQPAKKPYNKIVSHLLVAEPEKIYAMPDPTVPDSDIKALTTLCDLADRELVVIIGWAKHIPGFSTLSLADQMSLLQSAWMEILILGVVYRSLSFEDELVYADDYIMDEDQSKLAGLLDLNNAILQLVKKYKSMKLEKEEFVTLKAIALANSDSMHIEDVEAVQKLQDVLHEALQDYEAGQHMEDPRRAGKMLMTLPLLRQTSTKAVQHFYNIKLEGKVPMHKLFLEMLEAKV
# Sequence of Nuclear receptor subfamily 1 group I member 3 (Homo sapiens) (Q14994 whole entry, looked up, the tested form may be a part): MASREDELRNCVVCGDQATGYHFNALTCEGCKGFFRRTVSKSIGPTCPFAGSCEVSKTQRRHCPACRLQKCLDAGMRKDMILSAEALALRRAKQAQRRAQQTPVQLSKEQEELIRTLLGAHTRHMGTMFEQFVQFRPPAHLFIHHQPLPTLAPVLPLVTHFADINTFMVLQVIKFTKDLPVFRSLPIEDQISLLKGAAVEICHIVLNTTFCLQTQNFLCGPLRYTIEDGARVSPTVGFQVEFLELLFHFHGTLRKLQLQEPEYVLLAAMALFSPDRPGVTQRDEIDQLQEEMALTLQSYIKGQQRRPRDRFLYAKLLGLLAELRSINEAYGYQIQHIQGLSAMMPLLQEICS
# Sequence of Estrogen receptor (Homo sapiens) (P03372 whole entry, looked up, the tested form may be a part): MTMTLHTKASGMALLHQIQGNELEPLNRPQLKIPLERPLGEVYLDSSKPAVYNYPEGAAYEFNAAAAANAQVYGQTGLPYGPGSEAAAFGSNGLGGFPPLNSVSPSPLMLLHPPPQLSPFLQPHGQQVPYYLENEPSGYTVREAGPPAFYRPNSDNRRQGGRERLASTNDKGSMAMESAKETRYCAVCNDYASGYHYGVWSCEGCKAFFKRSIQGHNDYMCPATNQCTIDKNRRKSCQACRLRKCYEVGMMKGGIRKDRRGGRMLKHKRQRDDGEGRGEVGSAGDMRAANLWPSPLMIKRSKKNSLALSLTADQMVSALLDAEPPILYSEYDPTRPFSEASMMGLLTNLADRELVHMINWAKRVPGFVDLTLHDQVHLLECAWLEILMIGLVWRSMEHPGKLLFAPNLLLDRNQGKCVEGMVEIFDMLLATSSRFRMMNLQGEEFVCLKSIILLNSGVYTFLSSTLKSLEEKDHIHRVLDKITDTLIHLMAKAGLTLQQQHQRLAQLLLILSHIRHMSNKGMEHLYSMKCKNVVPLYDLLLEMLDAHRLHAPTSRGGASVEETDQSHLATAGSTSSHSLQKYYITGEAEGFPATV
# Sequence of Glucocorticoid receptor (Homo sapiens) (P04150 whole entry, looked up, the tested form may be a part): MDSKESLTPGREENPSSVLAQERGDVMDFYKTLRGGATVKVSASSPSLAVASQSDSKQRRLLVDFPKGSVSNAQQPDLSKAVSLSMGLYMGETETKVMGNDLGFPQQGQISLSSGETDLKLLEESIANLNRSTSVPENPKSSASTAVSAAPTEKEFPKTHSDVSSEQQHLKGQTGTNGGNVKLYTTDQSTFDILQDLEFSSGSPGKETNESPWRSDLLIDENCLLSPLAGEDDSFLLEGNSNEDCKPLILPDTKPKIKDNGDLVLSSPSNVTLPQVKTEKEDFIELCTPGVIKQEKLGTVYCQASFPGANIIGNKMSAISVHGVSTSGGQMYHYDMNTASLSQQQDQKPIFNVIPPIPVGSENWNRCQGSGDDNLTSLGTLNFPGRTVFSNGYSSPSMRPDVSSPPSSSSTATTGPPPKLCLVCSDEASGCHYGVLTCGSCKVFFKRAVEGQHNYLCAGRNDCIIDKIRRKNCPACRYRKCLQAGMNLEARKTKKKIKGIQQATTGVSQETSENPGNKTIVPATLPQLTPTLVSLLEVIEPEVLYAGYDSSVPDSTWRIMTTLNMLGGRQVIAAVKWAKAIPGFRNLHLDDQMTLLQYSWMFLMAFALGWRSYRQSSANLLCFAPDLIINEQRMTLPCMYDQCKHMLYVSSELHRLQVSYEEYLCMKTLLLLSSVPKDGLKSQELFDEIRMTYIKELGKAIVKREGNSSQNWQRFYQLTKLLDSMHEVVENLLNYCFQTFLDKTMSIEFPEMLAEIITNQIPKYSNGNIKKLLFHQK
# Sequence of Steroid hormone receptor ERR1 (Homo sapiens) (P11474 whole entry, looked up, the tested form may be a part): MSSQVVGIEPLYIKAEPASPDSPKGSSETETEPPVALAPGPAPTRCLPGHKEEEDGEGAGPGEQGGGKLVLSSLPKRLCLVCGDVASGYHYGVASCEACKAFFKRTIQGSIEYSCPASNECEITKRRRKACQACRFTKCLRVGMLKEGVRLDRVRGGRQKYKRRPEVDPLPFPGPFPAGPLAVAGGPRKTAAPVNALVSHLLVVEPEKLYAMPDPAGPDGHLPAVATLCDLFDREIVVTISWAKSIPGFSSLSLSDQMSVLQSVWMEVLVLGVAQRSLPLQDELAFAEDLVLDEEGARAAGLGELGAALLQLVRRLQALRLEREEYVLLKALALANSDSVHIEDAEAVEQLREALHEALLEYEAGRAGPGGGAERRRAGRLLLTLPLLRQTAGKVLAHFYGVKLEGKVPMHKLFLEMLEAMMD
SMILES,outcome [1],outcome [2],AC50 [3],outcome [4],outcome [5],outcome [3],outcome [6],outcome [7],AC50 [1],outcome [8],outcome [9],outcome [10],AC50 [4]
COCN(COC)c1nc(N(COC)COC)nc(N(COC)COC)n1,inactive,inactive,49.3 µM (active),inactive,inactive,,,,,,,,
Oc1cc2ccccc2cc1O,inactive,inactive,,inactive,,inactive,inactive,inactive,,,,,
Cc1ccc(N=Nc2c(O)ccc3ccccc23)c(C)c1,,inactive,6.5 µM (active),inactive,,,inactive,inactive,2.55 µM (active),,,,
CCCCc1ccc2ccccc2c1S(=O)(=O)O,,inactive,,inactive,,inactive,inactive,,6.19 µM (active),inactive,,,
CCOC(C)=O,inactive,inactive,,inactive,,inactive,inactive,inactive,,,inactive,,
CC(C)C=O,inactive,inactive,,inactive,,,inactive,inactive,,inactive,inactive,inactive,
CC(=O)CC(C)C,inactive,inactive,,inactive,,,inactive,,,,inactive,inactive,
FC(F)(F)C(F)(F)C(F)(F)Br,inactive,inactive,,inactive,inactive,inactive,inactive,inactive,,,inactive,,
Cc1ccc2ccc3ccc(C)cc3c2c1,inactive,inactive,7.58 µM (active),inactive,inactive,,inactive,inactive,,inactive,,,
COc1cc(OC)nc(NC(=O)NS(=O)(=O)Nc2ccccc2C(=O)N(C)C)n1,inactive,inactive,,inactive,inactive,inactive,,inactive,,,,,
CCOC=C(C(=O)OCC)C(=O)OCC,inactive,inactive,,inactive,,inactive,inactive,inactive,,,inactive,,
Nc1cc(Cl)c(-c2cc(Cl)c(N)cc2Cl)cc1Cl,,inactive,,,,inactive,inactive,inactive,2.96 µM (active),inactive,,,11.1 µM (active)
CCCCCCC(C)(C)C(=O)O,,inactive,26.4 µM (active),inactive,,,,,73.2 µM (active),inactive,,,
CCN(CCC#N)c1ccccc1,inactive,inactive,,inactive,inactive,inactive,inactive,inactive,,,inactive,,
CC(C)(C)C1CCCCC1O (stereo not drawn),inactive,inactive,,inactive,,inactive,inactive,inactive,,,inactive,,
O=P(O)(O)CCC(F)(F)C(F)(F)C(F)(F)C(F)(F)C(F)(F)C(F)(F)C(F)(F)C(F)(F)F,inactive,inactive,,inactive,,inactive,inactive,inactive,,,inactive,,

SMILES,outcome [1],outcome [2],AC50 [3],outcome [4],outcome [5],outcome [3],outcome [6],outcome [7],AC50 [1],outcome [8],outcome [9],outcome [10],AC50 [4]
COc1ccc(C#N)cc1,inactive,inactive,,inactive,,inactive,,inactive,,,inactive,,
CCC(=O)C=Cc1ccc(OC)cc1,,inactive,,inactive,inactive,,inactive,inactive,65.6 µM (active),inactive,,inactive,
NNc1nc(-c2ccc([N+](=O)[O-])cc2)cs1,inactive,inactive,,inactive,inactive,inactive,inactive,,,inactive,,,
FC1(F)C=CC(F)(F)C1(F)F,inactive,,,inactive,inactive,inactive,inactive,inactive,,inactive,,inactive,
CC1CCC(CO)CC1 (stereo not drawn),inactive,,62.4 µM (active),inactive,,inactive,inactive,inactive,,,inactive,,
O=S(=O)(O)c1ccc2cc(O)ccc2c1,inactive,inactive,,inactive,,,inactive,inactive,,,,,
FC(F)(F)C1(F)C(F)(F)C(F)(F)C(F)(F)C1(F)F,inactive,,,inactive,,inactive,inactive,inactive,,,inactive,inactive,
c1cc[nH]c1,inactive,,,inactive,,inactive,,inactive,,,inactive,inactive,
COc1cc([N+](=O)[O-])ccc1N,inactive,inactive,,inactive,,,inactive,,,,inactive,,
O=C(C=C(O)C(F)(F)F)C(F)(F)F,inactive,,,inactive,,inactive,inactive,inactive,,,inactive,inactive,
NCc1cccc(CN)c1,inactive,inactive,,inactive,inactive,,inactive,inactive,,,inactive,,
CC(C)[C@@H]1CC[C@@H](C)C[C@H]1O,inactive,inactive,,inactive,inactive,,inactive,,,,inactive,,
O=C1OC2(c3ccccc31)c1cc(I)c(O)c(I)c1Oc1c2cc(I)c(O)c1I,,inactive,,inactive,,,inactive,,20.4 µM (active) and 23.8 µM (active) and 22 µM (active),inactive,inactive,,
FC(F)(F)C(F)(F)C(F)(F)C(F)(F)I,inactive,,,inactive,inactive,inactive,inactive,,,,,inactive,
CC1CNCC(C)O1 (stereo not drawn),inactive,inactive,,inactive,,,,inactive,,,inactive,,
